Bioassay records (PubChem BioAssay)
Hits are enriched below; roughly 7.4% of the tested compounds scored in any of these assays.
D1 mod – D1 CRE-luciferase signal change, two-sided – cell-based, HEK293 D1, dopamine EC30, D1 allosteric modulator project, primary screen; dopamine EC30 potentiation; actives deviate in either direction; B-score at 10 µM; hit rate 5.9% among 58,000; AID 641, 2007;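 active = luminescence count or its row- and column-corrected plate score outside the 99.7% band of the plate's sample wells, on either side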
M1 antagonist – antagonists of rat M1 muscarinic receptor | Muscarinic acetylcholine receptor M1 (Rattus norvegicus), P08482 | hit rate 3.4% among 64,000 | B-score at 10 µM | CHO-M1 cells, Fluo-4 calcium, ACh EC80 antagonist mode; active compounds read low;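 active = calcium fluorescence response, raw or row-and-column corrected B-score, differing from the plate sample mean either way at a set confidence level, mostly lower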
Target sequence (P08482 whole entry, looked up): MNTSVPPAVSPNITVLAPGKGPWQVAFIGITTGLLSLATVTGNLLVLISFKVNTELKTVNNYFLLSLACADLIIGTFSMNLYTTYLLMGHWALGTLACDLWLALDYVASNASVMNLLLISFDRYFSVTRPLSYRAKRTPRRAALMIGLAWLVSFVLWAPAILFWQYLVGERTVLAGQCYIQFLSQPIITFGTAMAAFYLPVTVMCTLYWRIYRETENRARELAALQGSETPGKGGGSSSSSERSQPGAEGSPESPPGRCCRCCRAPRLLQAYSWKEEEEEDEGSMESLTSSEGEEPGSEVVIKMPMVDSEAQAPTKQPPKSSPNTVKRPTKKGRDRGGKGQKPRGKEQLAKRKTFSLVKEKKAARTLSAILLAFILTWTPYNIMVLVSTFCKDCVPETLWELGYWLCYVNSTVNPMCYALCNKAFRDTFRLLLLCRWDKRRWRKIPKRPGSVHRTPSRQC
FXIIa inh mix – human factor XIIa inhibitors, primary screen, biochemical, pooled compound mixtures, fluorogenic substrate; Coagulation factor XII (Homo sapiens), P00748; purified FXIIa; inhibition, % at 5 µM; hit rate 0.2% among 62,000
FXIa inh mix – FXIa protease inhibitors in compound pools, primary screen, biochemical, 10-compound mixtures | Coagulation factor XI (Homo sapiens), P03951 | purified FXIa, fluorogenic substrate, pooled mixtures | inhibition, % at 5 µM | hit rate 0.19% among 62,000 | AID 680, 2007;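 note: each value is inhibition by a whole ten-compound pool holding the compound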
M1 ag – M1 muscarinic receptor agonists, primary screen, CHO-M1 cells, Fluo-4 calcium, agonist mode; Muscarinic acetylcholine receptor M1; hit rate 3% among 64,000; Fluo-4 calcium fluorescence; active compounds read high; B-score at 10 µM; AID 626, 2007;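 active = fluorescence rise, raw or as B-score row- and column-corrected plate score, outside the 99.7% band of its plate's samples, either direction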
hDAT+cocaine – changed hDAT dopamine uptake under cocaine IC80, either direction, primary screen, cocaine antagonist project, cell-based, LLC-PK1 hDAT, [14C]-dopamine uptake, MLSMR | Sodium-dependent dopamine transporter (Homo sapiens), Q01959 | LLC-PK1 hDAT cells, [14C]-dopamine uptake with cocaine IC80; actives deviate in either direction | B-score at 10 µM | hit rate 1.3% among 110,000 | AID 449768, 2010;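 active = Z score or B-score, a plate-position-corrected score, falls beyond the plate's 99.7% confidence bounds, in either direction; inactive = both scores lie inside the 99.7% bounds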
Large screens that a line does not name were inactive. Cut-off read from the data, not from the text of the source, unless noted: active = inhibition above about 20% (passing the limit was not always enough); inactive = the rest.

Cc1cc2ccccc2c(=O)n1CC(=O)NCC(=O)N(C)Cc1ccccc1	hDAT+cocaine -7.8 (no result: D1 mod)
O=C(NCc1ccc2[nH]c3c(c2c1)CCCC3)N1CCOCC1	none (no result: D1 mod, M1 antagonist, M1 ag)
N#Cc1ccc(NC(=O)c2cc3cc4c5c(c3oc2=N)CCCN5CCC4)cc1	M1 ag 166 (no result: hDAT+cocaine)
CC(=O)c1ccc(-n2nncc2C(C)(C)C)cc1	FXIIa inh mix 34
COc1cc(C2c3c(oc4c(C)cc(C)cc4c3=O)C(=O)N2Cc2cccnc2)ccc1O (stereo not given)	D1 mod 11
O=C1c2ccccc2C(=O)C1c1ccncc1	D1 mod -3.5
CC(Cc1ccccc1)C(=O)N[C@@H](CO)Cc1ccccc1 (stereo not given in full)	none (no result: D1 mod, M1 antagonist, FXIIa inh mix, FXIa inh mix, M1 ag)
Cc1c(NC(=O)c2cccc(S(=O)(=O)N3CCOCC3)c2)c(=O)n(-c2ccccc2)n1C	none
CCOC(=O)Cn1c(-c2ccccc2)nc2ccccc2c1=O	none (no result: D1 mod, M1 antagonist, FXIIa inh mix, FXIa inh mix, M1 ag)
Cc1cc2cc(CN(C(=O)C3CC3)C3CCCC3)c3nnnn3c2cc1C	hDAT+cocaine 2.9
COc1nc2c(s1)C(=O)NCCC2	FXIIa inh mix 20
NC(=O)C1=C[C@@H](C2CCCCC2)C[C@@H](OCc2ccc(CO)cc2)O1	none (no result: D1 mod, M1 antagonist, FXIIa inh mix, FXIa inh mix, M1 ag)
Cc1ccc(/C(N)=N/OC(=O)N2CCOCC2)cc1	none (no result: D1 mod, M1 antagonist, FXIIa inh mix, FXIa inh mix, M1 ag)
CCN(CC)c1ccc2c(Cl)c(Br)c(=O)oc2c1	M1 ag 38
CCN(CC)c1ccc2c(c1)oc(=O)c1c(Cl)cc(=O)oc12	M1 ag 45
CCOCCCNC(=O)c1ccc2c(c1)OCO2	none
CC(=O)N1CCc2cc(S(=O)(=O)CCC(=O)O)ccc21	none (no result: D1 mod, hDAT+cocaine)
C/C=C(/C)C(=O)Nc1cccc(C2=NOC3(C2)C[C@H](C(N)=O)N(C(=O)c2ccccc2)C3)c1 (stereo not given in full)	none (no result: D1 mod, M1 antagonist, FXIIa inh mix, FXIa inh mix, M1 ag)
COCCNC(=O)COC(=O)c1nsc(Cl)c1Cl	none
Cc1ccc(S(=O)(=O)Nc2c(C)n(C)n(-c3ccccc3)c2=O)cc1	none (no result: D1 mod, M1 antagonist, FXIIa inh mix, FXIa inh mix, M1 ag)
COc1cccc(Nc2nc(-c3sc(N)nc3C)cs2)c1	hDAT+cocaine 2.2
Cn1c(=O)c2c(nc(Sc3ncccn3)n2Cc2ccccc2Cl)n(C)c1=O	none (no result: D1 mod, M1 antagonist, FXIIa inh mix, FXIa inh mix, M1 ag)
COc1cccc(C(=O)Nc2nc(-c3ccc(S(=O)(=O)N4CCOCC4)cc3)cs2)c1	D1 mod -3.3
CCN1CCN(c2ncnc3c2cnn3-c2ccc(Cl)cc2)CC1	M1 antagonist -1.4 (no result: D1 mod)
COc1ccc(NC(=O)Cn2c(C)cc(=O)c3cccc(OC)c32)cc1	none
CC(=O)Nc1cccc(-c2nnc(-c3ccccc3)o2)c1	hDAT+cocaine -8.4
CCn1c(CNc2ccc(Cl)cc2)nnc1SCc1ccccc1	hDAT+cocaine 1.8 (no result: D1 mod, M1 antagonist, FXIIa inh mix, FXIa inh mix, M1 ag)
COC(=O)/C=c1/sc2n(c1=O)CCN=2	none
COc1ccc(-c2cc(C(F)(F)F)n3nc(C(=O)O)nc3n2)cc1	none (no result: hDAT+cocaine)
CN(C)CCNC(=O)c1onc(CSc2ccc(F)c(F)c2)c1C(=O)NCCN(C)C	none (no result: D1 mod, M1 antagonist, FXIIa inh mix, FXIa inh mix, M1 ag)
Cc1ccc(O)c(C2=NOC(O)(C(F)(F)C(F)F)C2)c1 (stereo not given)	none
COCc1nnc(NC(=O)CSc2ccc(C)cc2)s1	none
COc1cccc(N=Cc2c[nH][nH]c2=O)c1	hDAT+cocaine -7.7 (no result: D1 mod, M1 antagonist, FXIIa inh mix, FXIa inh mix, M1 ag)
c1ccc(-c2cn3nc(-c4ccccc4)sc3n2)cc1	D1 mod -8.2 (no result: hDAT+cocaine)
CCOc1ccc(NC(=O)CN2CCN(CC(=O)Nc3ccc(F)cc3)CC2)cc1	none
CCC1c2ccc(C)n2CCN1C(=O)Nc1ccccc1OC (stereo not given)	none
Cc1ccc(C(=O)NCCc2csc(C)n2)cc1	hDAT+cocaine 2.6 (no result: D1 mod, M1 antagonist, FXIIa inh mix, FXIa inh mix, M1 ag)
O=C(NCCOc1ccccc1)c1ccc2c(c1)OCO2	D1 mod -7.5
O=S(=O)(Cc1ccccc1)N1CCc2ccccc21	M1 ag 8.3
Cc1sc2nc(CN3CCOCC3)nc(Oc3ccc(NC(=O)c4ccco4)cc3)c2c1C	none
CC#CCCCC(=O)Nc1ccc(C(=O)O)cc1	D1 mod -3.1
C=CCc1cccc(OC)c1OCCOCCNCCO	none (no result: D1 mod, M1 antagonist, FXIIa inh mix, FXIa inh mix, M1 ag)
COc1ccc(-c2nc3cc(NC(=O)Cc4ccc(OC)c(OC)c4)ccc3o2)cc1	D1 mod -3.9
Cn1c(=O)c2c(nc(Sc3ncccn3)n2Cc2ccc(Cl)cc2)n(C)c1=O	none
O=C(CN1CCOCC1)Nc1ccccc1-c1ccccc1	none
O=C(c1ccco1)N1CCN(C/C=C/c2ccccc2)CC1	none
Clc1ccccc1CSc1nnc(Cn2cnc3ccccc32)n1-c1ccccc1	none (no result: D1 mod, M1 antagonist, FXIIa inh mix, FXIa inh mix, M1 ag)
COc1ccc(C(c2nnnn2C2CCCC2)N2CCc3ccccc3C2)cc1OC (stereo not given)	none
COc1ccc(C)cc1S(=O)(=O)Nc1ccccc1	none (no result: D1 mod, M1 antagonist, FXIIa inh mix, FXIa inh mix, M1 ag)
Cc1ccc(Cn2nnc3c(=O)[nH]c(C4CCN(C(=O)Cc5cccs5)CC4)nc32)cc1	hDAT+cocaine 3.4
Cc1cc[n+](-c2nc3ccccc3nc2C(=C=[N-])C#N)cc1	none (no result: D1 mod, M1 antagonist, FXIIa inh mix, FXIa inh mix, M1 ag)
Cc1ccc(/C(N)=N/OC(=O)C23CC4CC(CC(C4)C2)C3)cc1	hDAT+cocaine -7.1 (no result: D1 mod, M1 antagonist, FXIIa inh mix, FXIa inh mix, M1 ag)
O=C(O)CCCCCNC(=O)CCn1nnc2ccccc2c1=O	M1 antagonist 1.6
